Experimental data published in the supplement of paper PMC10127200.
Where a name gives a salt, the structure may show the parent alone.

Experiments:
Assay in all cases: Euclidean distance of Cell Painting phenotypic profile (signed KS, 77 features) to DMSO centroid (dimensionless distance); 5 or 10 uM (library dependent); higher = stronger phenotypic change vs DMSO (phenoactivity)
Settings in all cases: 48 h
[1] = tested on: 786-O
Outline: (§1)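 At 10 or 5 uM, as set by the library, and 0.1% DMSO final, compounds were applied for 48 h to five cancer lines and one healthy fibroblast line. Stained cells were imaged confocally at 20X in 9 fields per well, and Harmony extracted 77 features scored as signed Kolmogorov-Smirnov statistics against vehicle wells on the same plate. Profiles underwent plate-position correction, correlation weighting and replicate averaging at the top dose. Phenoactivity is the Euclidean distance from each such profile to the median vehicle profile.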

[2] = tested on: A549
Outline: as §1

[3] = tested on: DU145
Outline: as §1

[4] = tested on: FB
Outline: as §1

[5] = tested on: HEPG2
Outline: as §1

[6] = tested on: OVCAR4
Outline: as §1

| SMILES | Euclidean distance [1] | Euclidean distance [2] | Euclidean distance [3] | Euclidean distance [4] | Euclidean distance [5] | Euclidean distance [6] |
| --- | --- | --- | --- | --- | --- | --- |
| Cc1nc(N)sc1-c1ccnc(Nc2ccc(N3CCOCC3)cc2)n1 | 2.86 | 3.52 | 1.18 | 1.92 | 2.08 | 2.59 |
| Cc1ccc(-c2ncc(Cl)cc2-c2ccc(S(C)(=O)=O)cc2)cn1 [Etoricoxib] | 0.705 | 0.64 | 0.802 | 1.09 | 0.559 | 0.802 |
| CCOC(CN1CCN(CC(C)C(=O)c2ccccc2)CC1)c1ccccc1 (stereo unspecified) [Eprazinone 2HCl] | 1.87 | 1.02 | 1.2 | 1.38 | 1.56 | 1.28 |
| CC(C)(Sc1cc(C(C)(C)C)c(O)c(C(C)(C)C)c1)Sc1cc(C(C)(C)C)c(O)c(C(C)(C)C)c1 [Probucol] | 0.793 | 0.681 | 0.734 | 0.921 | 1.07 | 1.14 |
| CCc1cccc(CC)c1NC(=O)N1Cc2[nH]nc(NC(=O)c3ccc(N4CCN(C)CC4)cc3)c2C1 | 2.54 | 2.75 | 2.46 | 3.44 | 2.47 | 2.78 |
| CCC1=C[C@@H]2CN(C1)Cc1c([nH]c3ccccc13)[C@@](C(=O)OC)(c1cc3c(cc1OC)N(C)[C@H]1[C@@](O)(C(=O)OC)[C@H](OC(C)=O)[C@]4(CC)C=CCN5CC[C@]31[C@@H]54)C2 [Vinorelbine Tartrate] | 3.19 | 3.7 | 4.27 | 3.46 | 2.97 | 3.03 |
| CNC(=O)c1ccc(N2C(=S)N(c3cnc(C#N)c(C(F)(F)F)c3)C(=O)C23CCC3)cc1F | 1.4 | 1.24 | 0.954 | 0.828 | 1.01 | 1.16 |
| OCCN1CCN(CCCN2c3ccccc3Sc3ccc(C(F)(F)F)cc32)CC1 [Fluphenazine dihydrochloride] | 1.98 | 2.27 | 1.87 | 2.76 | 2.66 | 1.77 |
| O=C(O)c1ccc(CN2CCC(CN[C@@H]3C[C@H]3c3ccccc3)CC2)cc1 | 1.04 | 1.01 | 0.946 | 1.08 | 1.11 | 1.06 |
| CCCc1cc(=O)[nH]c(=S)[nH]1 [Propylthiouracil] | 0.782 | 1.25 | 2.02 | 1.4 | 0.77 | 1.77 |
| CCCCCCCCCCCCCCCCn1cc[n+](Cc2ccccc2)c1C | 3.58 | 4.18 | 2.89 | 2.94 | 4.61 | 4.19 |
| COc1cc2c(Oc3ccc4[nH]c(C)cc4c3F)ccnc2cc1OCC1(N)CC1 [Anlotinib (AL3818) dihydrochloride] | 3.26 | 3.7 | 2.73 | 3.46 | 3.11 | 3.17 |
| Cn1nnc(-c2ccc(-c3ccc(N4C[C@H](COP(=O)(O)O)OC4=O)cc3F)cn2)n1 [Tedizolid Phosphate] | 0.75 | 0.64 | 0.82 | 0.929 | 0.638 | 0.87 |
| CCN1C[C@H](C)n2c(c(O)c3c(=O)n(Cc4ccc(F)c(Cl)c4)nc(C(=O)NC)c32)C1=O | 1.08 | 0.61 | 1.05 | 0.927 | 0.645 | 1 |
| CCC(=O)O[C@H]1[C@H](O[C@@H]2[C@@H](C)[C@H](O[C@H]3C[C@@](C)(OC)[C@@H](O)[C@H](C)O3)[C@@H](C)C(=O)O[C@H](CC)[C@@](C)(O)[C@H](O)[C@@H](C)C(=O)[C@H](C)C[C@@]2(C)O)O[C@H](C)C[C@@H]1N(C)C [Erythromycin estolate] | 0.939 | 1.04 | 1.77 | 1.82 | 0.988 | 1.19 |
| COc1cc(NC(=O)c2ccccn2)ccc1Cl | 1.08 | 0.966 | 0.845 | 1.02 | 0.638 | 1.19 |
| COc1ccc2cc(CCC(C)=O)ccc2c1 [Nabumetone] | 0.791 | 1.11 | 0.872 | 0.947 | 0.532 | 1.55 |
| CCn1c2ccccc2c2cc(Nc3ccnc(NCCCN4CCOCC4)n3)ccc21 | 3.23 | 2.84 | 1.12 | 2.94 | 2.27 | 1.98 |
| COc1ccc2cc([C@H](C)C(=O)O)ccc2c1 [Naproxen Sodium] | 1.02 | 0.936 | 0.948 | 0.856 | 0.593 | 0.977 |
| CC(C)(Oc1ccc(C(=O)c2ccc(Cl)cc2)cc1)C(=O)O [Fenofibric acid] | 0.559 | 1.24 | 0.978 | 1.59 | 0.698 | 0.976 |
| OC[C@@H](O)[C@@H](O[C@@H]1O[C@H](CO)[C@H](O)[C@H](O)[C@H]1O)[C@H](O)[C@@H](O)CO [Lactitol] | 0.637 | 0.843 | 0.537 | 0.733 | 0.29 | 1.17 |
| OC(c1cc(C(F)(F)F)nc2c(C(F)(F)F)cccc12)C1CCCCN1 (stereo unspecified) [Mefloquine HCl] | 2.22 | 2.49 | 1.85 | 2.46 | 4.9 | 2.05 |
| COc1nccnc1NS(=O)(=O)c1ccc(N)cc1 [Sulfalene(SMPZ)] | 0.789 | 1.44 | 1.18 | 1.41 | 0.406 | 0.917 |

| SMILES | Euclidean distance [1] | Euclidean distance [2] | Euclidean distance [3] | Euclidean distance [4] | Euclidean distance [5] | Euclidean distance [6] |
| --- | --- | --- | --- | --- | --- | --- |
| C[C@@H]1C/C=C/C=C/C=C/C=C/[C@H](O[C@@H]2O[C@H](C)[C@@H](O)[C@H](N)[C@@H]2O)C[C@@H]2O[C@](O)(C[C@@H](O)C[C@H]3O[C@@H]3/C=C/C(=O)O1)C[C@H](O)[C@H]2C(=O)O [Natamycin] | 1.51 | 0.972 | 1.07 | 1.11 | 1.14 | 1.02 |
| CN(NC(=O)CC(=O)NN(C)C(=S)c1ccccc1)C(=S)c1ccccc1 [Elesclomol (STA-4783)] | 5.12 | 5.4 | 4.86 | 6.42 | 1.29 | 6.01 |
| Cc1cc(CN2CCN(c3c(Br)cnc4nc(-c5ccc(N6CCN(C)CC6)cc5)[nH]c34)CC2)no1 | 1.51 | 1.27 | 1.12 | 0.806 | 1.67 | 1.25 |
| CCN(CC)Cc1cc(Nc2ccnc3cc(Cl)ccc23)ccc1O [Amodiaquine] | 2.2 | 2.16 | 1.37 | 3.19 | 2.51 | 2.02 |
| C[C@H](O)C(=O)Nc1c(I)c(C(=O)NC(CO)CO)c(I)c(C(=O)NC(CO)CO)c1I [Iopamidol] | 0.656 | 0.571 | 0.699 | 1.06 | 0.734 | 1.33 |
| N#Cc1ccc2[nH]c(O)c(-c3ccc(CN4CCOCC4)cn3)c2c1 | 3.45 | 2.98 | 2.02 | 1.79 | 1.72 | 3.02 |
| C#C[C@]1(O)CC[C@H]2[C@@H]3CCc4cc(OC)ccc4[C@H]3CC[C@@]21C [Mestranol] | 1.12 | 0.814 | 0.785 | 1.26 | 0.905 | 1.38 |
| CC1CCc2c(N3CCC(O)CC3)c(F)cc3c(=O)c(C(=O)O)cn1c23 (stereo unspecified) [Nadifloxacin] | 1.05 | 0.818 | 0.896 | 1.14 | 0.855 | 0.748 |
| CCCCCNC(=N)N/N=C/c1c[nH]c2ccc(OC)cc12 [Tegaserod Maleate] | 5.85 | 4.48 | 5.39 | 6.34 | 4.98 | 5.08 |
| O=C(O)C1CSCN1 (stereo unspecified) [Timonacic] | 1.39 | 0.753 | 0.835 | 0.853 | 0.578 | 1.18 |
| Nc1nc2c(ncn2COC(CO)CO)c(=O)[nH]1 [Ganciclovir] | 1.56 | 0.816 | 0.888 | 1.25 | 0.883 | 3.37 |
| CCN1CCN(Cc2ccc(Nc3ncc(F)c(-c4cc(F)c5nc(C)n(C(C)C)c5c4)n3)nc2)CC1 | 5.75 | 5.05 | 5.66 | 4.66 | 3.78 | 5.2 |
| CN1[C@@H]2CC[C@H]1C[C@@H](OC(=O)c1c[nH]c3ccccc13)C2 [Tropisetron] | 1.17 | 1.76 | 1.05 | 1.46 | 1.1 | 1.17 |
| O=C(Nc1ccccc1-c1cn2c(CN3CCNCC3)csc2n1)c1cnc2ccccc2n1 | 6.03 | 5.64 | 5.63 | 5.74 | 5.23 | 5.14 |
| Cc1ccc(C(=O)N(CCCN)[C@@H](c2oc3cc(Cl)ccc3c(=O)c2Cc2ccccc2)C(C)C)cc1 | 3.9 | 3.16 | 3.86 | 2.4 | 2.19 | 3.2 |
| CO/N=C(\C(=O)N[C@@H]1C(=O)N2C(C(=O)O)=C(COC(C)=O)CS[C@H]12)c1csc(N)n1 [Cefotaxime] | 1.26 | 0.798 | 0.573 | 0.69 | 0.777 | 0.905 |
| CC(=O)NS(=O)(=O)c1ccc(N)cc1 [Sulfacetamide sodium salt hydrate] | 1.2 | 0.692 | 0.872 | 1.61 | 0.38 | 1.53 |
| CC(=O)O[C@H]1C[C@@H]2CC[C@@H]3[C@H](CC[C@@]4(C)[C@H]3C[C@H]([N+]3(C)CCCCC3)[C@@H]4OC(C)=O)[C@@]2(C)C[C@@H]1N1CCCCC1 [Vecuronium Bromide] | 1.85 | 1.53 | 1.34 | 1.07 | 0.966 | 1.28 |
| CC[C@H]1OC(=O)[C@H](C)[C@@H](O[C@H]2C[C@@](C)(OC)[C@@H](O)[C@H](C)O2)[C@H](C)[C@@H](O[C@@H]2O[C@H](C)C[C@H](N(C)C)[C@H]2O)[C@](C)(O)C[C@@H](C)C(=O)[C@H](C)[C@@H](O)[C@]1(C)O [Erythromycin] | 1.41 | 1.02 | 1.69 | 1.16 | 3.29 | 1.43 |
| CC(C)Oc1ccc2c(=O)c(-c3ccccc3)coc2c1 [Ipriflavone (Osteofix)] | 1.22 | 1.44 | 1.15 | 1.17 | 0.723 | 2.28 |
| CCCC(CCC)C(N)=O [Valpromide] | 0.509 | 1.08 | 1 | 1.42 | 0.77 | 1.44 |
| CN[C@H]1CC[C@@H](c2ccc(Cl)c(Cl)c2)c2ccccc21 [Sertraline HCl] | 2.46 | 2.13 | 1.74 | 2.83 | 4.1 | 2.02 |
| CCOC(=O)c1ccc(C#Cc2ccc3c(c2)C(C)(C)CCS3)nc1 [Tazarotene] | 1.01 | 1.14 | 0.728 | 2.31 | 0.556 | 1.27 |
